What all share (parameters): scale not given: direction of the effect not stated beside the values
The target in experiment [1] is Protein translocase subunit SecA (Escherichia coli (strain K12)) (UniProt P10408). Kind of experiment: Assay to Identify E. coli SecA ATPase Inhibitors. To be noted: 30 µM. The experiment is classed as functional.
Experiment [2] addresses T1, Ubiquitin-activating enzyme e1, putative (Leishmania donovani (strain BPK282A1)) (UniProt E9BSI1).
T1 sequence (whole entry): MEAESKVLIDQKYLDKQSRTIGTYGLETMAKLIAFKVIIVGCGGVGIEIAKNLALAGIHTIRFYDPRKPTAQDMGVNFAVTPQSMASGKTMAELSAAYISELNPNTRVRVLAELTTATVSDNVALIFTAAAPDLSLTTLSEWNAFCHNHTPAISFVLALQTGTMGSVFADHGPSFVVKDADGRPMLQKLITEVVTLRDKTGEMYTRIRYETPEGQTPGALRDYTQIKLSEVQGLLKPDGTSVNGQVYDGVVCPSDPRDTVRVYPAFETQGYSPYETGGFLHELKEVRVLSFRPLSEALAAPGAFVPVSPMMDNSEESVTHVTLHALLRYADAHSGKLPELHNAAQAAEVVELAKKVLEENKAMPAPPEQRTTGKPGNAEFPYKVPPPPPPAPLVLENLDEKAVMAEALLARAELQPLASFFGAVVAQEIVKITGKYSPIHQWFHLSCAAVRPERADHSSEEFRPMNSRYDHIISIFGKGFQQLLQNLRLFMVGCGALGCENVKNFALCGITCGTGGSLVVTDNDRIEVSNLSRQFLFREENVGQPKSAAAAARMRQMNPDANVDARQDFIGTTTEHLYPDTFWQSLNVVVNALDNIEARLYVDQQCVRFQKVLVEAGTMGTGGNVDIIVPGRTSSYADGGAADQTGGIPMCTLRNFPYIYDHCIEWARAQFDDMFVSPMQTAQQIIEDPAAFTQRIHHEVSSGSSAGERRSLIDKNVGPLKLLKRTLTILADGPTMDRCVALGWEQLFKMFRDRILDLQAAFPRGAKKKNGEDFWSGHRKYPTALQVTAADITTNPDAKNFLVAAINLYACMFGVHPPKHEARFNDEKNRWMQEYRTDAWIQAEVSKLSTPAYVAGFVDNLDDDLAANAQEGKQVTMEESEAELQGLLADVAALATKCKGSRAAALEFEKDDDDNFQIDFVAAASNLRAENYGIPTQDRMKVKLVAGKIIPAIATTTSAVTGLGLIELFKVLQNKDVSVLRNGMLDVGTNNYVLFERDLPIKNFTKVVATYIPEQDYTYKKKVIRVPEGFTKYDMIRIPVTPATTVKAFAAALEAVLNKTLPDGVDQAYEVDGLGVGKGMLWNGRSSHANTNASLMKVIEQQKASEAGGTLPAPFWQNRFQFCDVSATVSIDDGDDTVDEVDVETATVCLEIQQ
Nature of the experiment: Leishmania donovani Ubiquitin Activating Enzyme (LdE1). Format: functional. As to conditions: 30 µM.

Experiment [3] addresses AMP-activated protein kinase, AMPK (Homo sapiens) (UniProt P54646+O43741+P54619+Q9UGJ0+Q9Y478+Q13131+Q9UGI9). Nature of the experiment: AMP-dependent Kinase enzyme assay. An in vitro enzyme assay that detects ADP turnover that is directly proportional to AMPK activity. This uses naive AMPK that is activated during the assay with MK-8722. The experiment is classed as functional. As to conditions: 30 µM.

Experiment [4] has as its target Sialic acid-binding Ig-like lectin 9 (Homo sapiens) (UniProt Q9Y336). Nature of the experiment: Hs-Siglec9 ALPHAscreen SOP 20170721. To be noted: 10 µM. (In general: In Alpha technology, singlet oxygen from a donor bead excites a nearby acceptor bead.)
Experiment [5] has as its system Trypanosoma cruzi. Kind of experiment: Trypanosoma cruzi phosphomannomutase and mannose-1-phosphate guanylyltransferase assay. Format: functional. As to conditions: 10 µM.
The target in experiment [6] is T2, Arginase-2, mitochondrial (Homo sapiens) (UniProt P78540).
T2 sequence (whole entry): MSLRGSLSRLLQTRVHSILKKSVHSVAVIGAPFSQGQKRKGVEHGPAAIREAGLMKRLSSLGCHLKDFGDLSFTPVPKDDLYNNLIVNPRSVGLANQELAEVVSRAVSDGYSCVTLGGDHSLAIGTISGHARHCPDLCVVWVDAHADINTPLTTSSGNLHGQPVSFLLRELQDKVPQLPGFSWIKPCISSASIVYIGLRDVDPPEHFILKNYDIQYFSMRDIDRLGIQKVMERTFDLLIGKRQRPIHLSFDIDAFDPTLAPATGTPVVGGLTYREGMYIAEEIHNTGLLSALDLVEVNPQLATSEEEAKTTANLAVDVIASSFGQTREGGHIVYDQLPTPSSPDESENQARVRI
Kind of experiment: in vitro enzyme assay to detect the production of urea directly proportional to the activity of Arginase II. Note: in the data most compounds retested in dose-response had high values. Format: functional. To be noted: 33.3 µM.

The target in experiment [7] is T3, Proteasome subunit beta (Trypanosoma cruzi) (UniProt O96673).
T3 sequence (whole entry): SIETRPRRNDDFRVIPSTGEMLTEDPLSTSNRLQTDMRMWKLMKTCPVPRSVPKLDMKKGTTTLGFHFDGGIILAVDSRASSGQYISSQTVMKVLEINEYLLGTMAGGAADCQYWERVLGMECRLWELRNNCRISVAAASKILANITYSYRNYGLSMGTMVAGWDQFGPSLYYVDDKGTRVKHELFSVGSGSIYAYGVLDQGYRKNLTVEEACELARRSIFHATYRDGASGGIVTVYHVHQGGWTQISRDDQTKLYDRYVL
Nature of the experiment: Trypanosoma cruzi proteasome chymotrypsin-like activity (TcProtChymo) assay. Note: in the data most compounds retested in dose-response had high values. The experiment is classed as functional. As to conditions: 9.37 µM.

The species entered for experiment [8] is Homo sapiens. Nature of the experiment: To identify inhibition of the IFN signalling (Jak-Stat) pathway via expression of an eGFP reporter gene under the control of an IFN-stimulated response element (ISRE) containing MxA promoter. The experiment is classed as functional. To be noted: 30 µM. For orientation: Reporter assays use an easily measured gene product as a stand-in for the process of interest.

In experiment [9] the target is T4, Tyrosyl-tRNA synthetase, putative (Trypanosoma cruzi (strain CL Brener)) (UniProt Q4DSP6).
T4 sequence (whole entry): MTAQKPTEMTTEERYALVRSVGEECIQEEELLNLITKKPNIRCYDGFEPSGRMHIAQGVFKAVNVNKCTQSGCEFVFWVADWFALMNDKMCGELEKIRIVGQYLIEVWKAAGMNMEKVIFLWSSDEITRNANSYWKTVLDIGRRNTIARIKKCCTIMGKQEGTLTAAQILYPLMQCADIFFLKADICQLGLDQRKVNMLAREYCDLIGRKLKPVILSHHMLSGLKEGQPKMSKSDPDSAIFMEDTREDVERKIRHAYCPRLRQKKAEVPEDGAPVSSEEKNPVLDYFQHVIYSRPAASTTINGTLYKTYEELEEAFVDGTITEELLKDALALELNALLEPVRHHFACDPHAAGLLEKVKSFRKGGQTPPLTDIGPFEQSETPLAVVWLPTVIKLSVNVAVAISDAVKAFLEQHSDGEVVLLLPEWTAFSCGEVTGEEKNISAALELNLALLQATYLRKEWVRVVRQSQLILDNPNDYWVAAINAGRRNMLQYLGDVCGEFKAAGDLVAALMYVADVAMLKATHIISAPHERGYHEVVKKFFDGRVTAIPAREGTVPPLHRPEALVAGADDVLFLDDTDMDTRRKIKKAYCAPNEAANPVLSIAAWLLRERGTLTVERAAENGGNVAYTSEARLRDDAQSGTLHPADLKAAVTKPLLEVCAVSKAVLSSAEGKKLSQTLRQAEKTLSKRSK
Nature of the experiment: Trypanosoma cruzi tyrosyl tRNA synthetase (TcYRS) _High Tyrosine SOP. Note: in the data most compounds retested in dose-response had high values. The experiment is classed as functional. To be noted: 30 µM.

Experiment [10] has as its target T4, Tyrosyl-tRNA synthetase, putative (Trypanosoma cruzi (strain CL Brener)). Kind of experiment: Trypanosoma cruzi tyrosyl tRNA synthetase (TcYRS) SOP. The experiment is classed as functional. As to conditions: 30 µM.
Experiment [11] has as its target Chromo domain-containing protein 1 (Saccharomyces cerevisiae (strain ATCC 204508 / S288c) (Baker's yeast)) (UniProt P32657). Kind of experiment: ScCHD-1 Enzyme Inhibition Assay. Note: in the data most compounds retested in dose-response had high values. Format: functional. To be noted: 30 µM.

Among the data in ChEMBL document CHEMBL3988442, “University of Dundee, Small-Polar-MMV Screening Library” (2021) are Percent Effect values, retold here.

The structures appear in SMILES notation. For part of these data: Measured potencies and affinities stand elsewhere.

Chain of Protein translocase subunit SecA (Escherichia coli (strain K12)) (P10408 whole entry): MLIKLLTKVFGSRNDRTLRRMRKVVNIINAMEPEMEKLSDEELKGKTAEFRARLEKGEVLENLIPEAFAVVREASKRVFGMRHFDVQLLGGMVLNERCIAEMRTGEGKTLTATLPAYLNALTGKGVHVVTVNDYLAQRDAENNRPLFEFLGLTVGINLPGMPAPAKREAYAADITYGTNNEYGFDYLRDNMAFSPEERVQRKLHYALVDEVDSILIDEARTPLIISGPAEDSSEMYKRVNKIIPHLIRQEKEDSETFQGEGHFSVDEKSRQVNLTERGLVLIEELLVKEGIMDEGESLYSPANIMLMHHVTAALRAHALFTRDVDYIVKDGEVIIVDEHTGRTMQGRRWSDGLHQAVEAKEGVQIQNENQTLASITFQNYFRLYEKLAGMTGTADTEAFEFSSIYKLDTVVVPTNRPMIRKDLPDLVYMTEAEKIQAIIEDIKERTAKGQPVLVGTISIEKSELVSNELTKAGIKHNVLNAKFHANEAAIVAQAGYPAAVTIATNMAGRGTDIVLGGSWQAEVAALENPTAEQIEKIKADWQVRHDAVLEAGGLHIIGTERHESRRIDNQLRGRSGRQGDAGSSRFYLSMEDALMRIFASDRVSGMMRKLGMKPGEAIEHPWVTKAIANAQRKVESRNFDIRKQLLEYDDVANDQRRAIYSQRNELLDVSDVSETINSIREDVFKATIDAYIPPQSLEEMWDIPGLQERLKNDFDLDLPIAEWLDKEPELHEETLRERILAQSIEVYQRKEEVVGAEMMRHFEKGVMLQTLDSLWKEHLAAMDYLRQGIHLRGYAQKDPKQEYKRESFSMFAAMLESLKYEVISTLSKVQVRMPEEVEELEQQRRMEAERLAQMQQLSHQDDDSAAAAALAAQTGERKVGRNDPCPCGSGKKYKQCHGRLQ
Chain of Sialic acid-binding Ig-like lectin 9 (Homo sapiens) (Q9Y336 whole entry): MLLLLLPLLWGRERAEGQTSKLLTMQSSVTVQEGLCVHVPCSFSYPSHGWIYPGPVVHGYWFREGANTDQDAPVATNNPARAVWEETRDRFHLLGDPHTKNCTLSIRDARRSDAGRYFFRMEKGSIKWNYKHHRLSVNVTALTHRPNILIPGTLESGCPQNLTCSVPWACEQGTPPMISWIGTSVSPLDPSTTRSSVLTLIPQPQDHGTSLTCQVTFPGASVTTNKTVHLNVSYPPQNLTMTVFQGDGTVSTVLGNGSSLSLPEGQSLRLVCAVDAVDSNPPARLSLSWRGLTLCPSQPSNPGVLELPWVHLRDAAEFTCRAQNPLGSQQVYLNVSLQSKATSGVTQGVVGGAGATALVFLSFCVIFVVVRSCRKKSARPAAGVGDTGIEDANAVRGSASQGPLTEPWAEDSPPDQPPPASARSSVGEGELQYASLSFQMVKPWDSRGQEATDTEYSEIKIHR
Chain of Chromo domain-containing protein 1 (Saccharomyces cerevisiae (strain ATCC 204508 / S288c) (Baker's yeast)) (P32657 whole entry, the tested form may be a part): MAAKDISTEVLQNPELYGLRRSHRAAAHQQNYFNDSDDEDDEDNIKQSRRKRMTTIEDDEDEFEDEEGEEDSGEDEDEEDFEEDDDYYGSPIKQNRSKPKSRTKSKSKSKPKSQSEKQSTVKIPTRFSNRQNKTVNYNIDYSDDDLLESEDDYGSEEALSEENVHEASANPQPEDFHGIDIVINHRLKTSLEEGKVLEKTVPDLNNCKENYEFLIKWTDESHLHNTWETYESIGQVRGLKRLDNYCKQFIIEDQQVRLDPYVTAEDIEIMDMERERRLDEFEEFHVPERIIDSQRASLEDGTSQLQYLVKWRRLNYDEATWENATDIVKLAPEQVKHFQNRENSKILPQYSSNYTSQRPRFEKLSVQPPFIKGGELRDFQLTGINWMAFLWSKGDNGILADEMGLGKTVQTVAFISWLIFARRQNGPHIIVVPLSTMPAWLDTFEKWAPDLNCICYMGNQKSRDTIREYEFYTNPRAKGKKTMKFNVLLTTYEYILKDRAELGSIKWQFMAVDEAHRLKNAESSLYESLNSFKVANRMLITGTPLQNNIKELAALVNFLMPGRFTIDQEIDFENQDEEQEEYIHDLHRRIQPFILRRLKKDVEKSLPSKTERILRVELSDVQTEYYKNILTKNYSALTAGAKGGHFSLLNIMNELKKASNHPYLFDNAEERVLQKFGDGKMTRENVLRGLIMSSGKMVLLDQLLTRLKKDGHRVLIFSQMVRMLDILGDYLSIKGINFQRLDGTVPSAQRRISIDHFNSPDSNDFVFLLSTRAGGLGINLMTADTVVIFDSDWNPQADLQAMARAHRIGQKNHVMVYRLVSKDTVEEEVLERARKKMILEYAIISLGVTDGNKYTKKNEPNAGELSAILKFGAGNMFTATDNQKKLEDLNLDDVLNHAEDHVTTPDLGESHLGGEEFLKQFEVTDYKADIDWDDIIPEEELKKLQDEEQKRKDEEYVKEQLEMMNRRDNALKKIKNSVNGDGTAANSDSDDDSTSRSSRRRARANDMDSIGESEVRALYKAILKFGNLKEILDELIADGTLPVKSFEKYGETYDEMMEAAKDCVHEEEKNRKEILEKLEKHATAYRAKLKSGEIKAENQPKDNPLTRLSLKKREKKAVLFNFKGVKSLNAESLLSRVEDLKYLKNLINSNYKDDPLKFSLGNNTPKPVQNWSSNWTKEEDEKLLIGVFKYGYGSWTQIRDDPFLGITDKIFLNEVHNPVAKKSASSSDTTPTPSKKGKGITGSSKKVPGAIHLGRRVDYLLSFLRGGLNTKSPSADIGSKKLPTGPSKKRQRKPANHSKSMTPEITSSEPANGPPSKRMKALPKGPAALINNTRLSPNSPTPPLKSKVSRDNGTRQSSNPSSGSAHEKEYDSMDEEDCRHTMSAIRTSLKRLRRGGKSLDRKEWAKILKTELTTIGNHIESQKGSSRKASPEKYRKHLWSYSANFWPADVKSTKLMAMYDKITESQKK

In the case of `Cc1ccc(NC2CCN(C(=O)c3cccc(F)c3F)CC2)nn1`, the Percent Effect in experiment [1] is 0.567%; in experiment [2] it was -6.33%; in [3], 2.51%; in [4] it was 4.94%; in [5] it was 0.308%; in experiment [6], -0.645%. The Percent Effect in experiment [7] is 1.54%; in experiment [8] it was 10.2%; in experiment [9] it was 4.17%; in experiment [10] it was 5.06%; in experiment [11] it was -24.5%.
As for `c1ccc(CCN2CCN(c3ccc4nncn4n3)CC2)nc1`, the Percent Effect was -3.09% in [1]; 5.2% in experiment [2]; 9.47% in experiment [3]; 7.22% in [4]; -4.49% in experiment [5]; 3.56% in [6]. In addition, the Percent Effect was 3.72% in experiment [7]; 21.7% in experiment [8]; 2.91% in [9]; 7.32% in [10]; -0.331% in experiment [11].
Take `O=C(NCCNC(=O)N1CCC(c2ccccc2)C1)C1CC1` (stereo unspecified): the Percent Effect in experiment [1] is -2.18%; in experiment [2], 18.9%; in [3] it was -5.02%; in [4], 22%; in experiment [5] it was 4.44%; in experiment [6], 2.38%. Further, the Percent Effect in experiment [7] was 15.5%; in experiment [8], 8.1%; in experiment [9], 2.65%; in experiment [10], 14.6%; in [11] it was -0.679%.
`COC(=O)N1CCCC(C(=O)NCc2cc3cccc(OC)c3o2)C1` (stereo unspecified): the Percent Effect in [1] was -4.05%; in experiment [2] it was 7.59%; in experiment [3] it was 3.35%; in experiment [4] it was 19.5%; in [5], -2.36%; in experiment [6], 2.28%. Moreover, the Percent Effect in experiment [7] is -2.54%; in [8], -18.3%; in experiment [9], 3.45%; in experiment [10], 8.86%; in experiment [11], -3.44%.
As to `c1cnc2c(C3CCN(Cc4ccsc4)CC3)n[nH]c2n1`, the Percent Effect was -4.33% in experiment [1]; 20.3% in experiment [2]; 10.3% in [3]; -8.48% in [4]; 5.14% in experiment [5]; -1.62% in experiment [6]. For the same compound, the Percent Effect turned out to be 17.9% in [7]; 18.2% in [8]; 3.23% in experiment [9]; 9.09% in [10]; 20.2% in experiment [11].
For `CCc1ccccc1-n1cc(O)c(C(=O)N2CCCCC2)n1`, the Percent Effect in experiment [1] was -2.01%; in experiment [2], -29.7%; in [3], 5.9%; in experiment [4], -1.13%; in experiment [5] it was -4.36%; in experiment [6], 0.185%. Moreover, the Percent Effect in [7] was 4.85%; in experiment [8], 20.6%; in experiment [9], -23.8%; in [10], -45.1%; in experiment [11], 2%.
